# From PubChem BioAssay AID652054 (National Center for Advancing Translational Sciences (NCATS), 2013)
# Screen size: about 360,000 compounds; about 9,100 (2.5%) were called active. About 4% were inconclusive and are not listed. The full list was thinned out, with actives kept by preference. Unmarked numbers belong to inactive results. No stated cut-off is given here; in the data, active means max response below about -50%; inconclusive means no clear call, values can overlap the other calls; inactive means above that.
# Molecular target: D(3) dopamine receptor (Homo sapiens) (UniProt P35462)
# Assay: qHTS of D3 Dopamine Receptor Antagonist: qHTS
# Conditions: D3R cells, DiscoveRx beta-arrestin luminescence, antagonist mode; active compounds read low
# Summary of the method: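 Cells plated overnight at 1500 cells/well, then exposed to library compounds with dopamine controls for 90 minutes at 37 degrees C. DiscoveRx reagent added for 30–60 minutes at room temperature; luminescence read, quantitative HTS format.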
# On the % scale 0 is the no-effect control and ±100 the full control effect.
# D(3) dopamine receptor (Homo sapiens), sequence (P35462 whole entry, looked up): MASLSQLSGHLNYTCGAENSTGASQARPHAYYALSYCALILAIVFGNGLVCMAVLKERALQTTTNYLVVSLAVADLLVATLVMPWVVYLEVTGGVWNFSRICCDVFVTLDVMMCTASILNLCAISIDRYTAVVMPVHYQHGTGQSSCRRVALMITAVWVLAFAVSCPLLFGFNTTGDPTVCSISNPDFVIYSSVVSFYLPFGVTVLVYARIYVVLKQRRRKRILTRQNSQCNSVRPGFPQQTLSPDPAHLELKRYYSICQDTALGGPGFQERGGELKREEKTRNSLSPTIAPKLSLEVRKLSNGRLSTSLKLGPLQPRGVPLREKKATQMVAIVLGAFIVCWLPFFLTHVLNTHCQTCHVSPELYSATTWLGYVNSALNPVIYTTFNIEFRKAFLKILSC
row,Structure (SMILES),"max response, negative = inhibition"
1,CC(C)CNC(=O)COC(=O)/C=C/c1ccccc1[N+](=O)[O-],-8.96%
2,Cc1ccccc1C(OCC(O)CN1CCCCC1CCO)c1ccccc1 (stereo unspecified),-53.3% (active)
3,CC(C)(Oc1ccc(C2CC2(Cl)Cl)cc1)C(=O)O (stereo unspecified),-111% (active)
4,O=C1OCCOC2CCCc3oc(-c4ccccc4)c1c32 (stereo unspecified),-1.49%
5,Cc1cc(OC(C)C(=O)NC2CC(C)(C)NC(C)(C)C2)c2c(C)cc(=O)oc2c1 (stereo unspecified),7.98%
6,OCCC1CN(Cc2cccc(O)c2)CCN1CCc1ccccc1 (stereo unspecified),-52.7% (active)
7,COc1ccc(C(CNC(=O)c2cccc(S(=O)(=O)Nc3ccccc3Cl)c2)N2CCOCC2)cc1 (stereo unspecified),22.5%
8,O=C1[C@H]2[C@@H](c3ccc(C(F)(F)F)cc3)N[C@]3(CCCN(Cc4ccc(Br)cc4)C3=O)[C@H]2C(=O)N1Cc1ccccc1,29.8%
9,CC1CN(c2nc(Nc3ccccc3)nc(N)c2[N+](=O)[O-])CC(C)O1 (stereo unspecified),14.2%
10,CCOc1cc(C)c(S(=O)(=O)NCc2ccccn2)cc1C,4.2%
11,CCOC(=O)[C@]12CCCC=C1N(Cc1cccc3ccccc13)C(=O)[C@H](CC(=O)NCC13CC4CC(CC(C4)C1)C3)C2,-25.2%
12,COc1ccc(OCC(=O)N2CCN(C(=O)c3cccs3)CC2)cc1,5.1%
13,O=C(NC1CCN(Cc2ccccc2)CC1)c1ccccc1F,-72.3% (active)
14,COc1cccc(C(NC(C)=O)c2nc(-c3cnc4ccccc4c3)cs2)c1 (stereo unspecified),11.3%
15,CCCCN(C)C(=O)C1CCN(Cc2ccccn2)CC1,-26.1%
16,COc1ccc(NC(=O)c2sccc2SCC#N)cc1,-82.3% (active)
17,CCN(CC(=O)Nc1c(F)cccc1F)C(=O)c1ccc(Sc2nncn2C)c([N+](=O)[O-])c1,2.59%
18,COc1ccc(N)cc1NC(=O)CN1CCOCC1,60.4%
19,O=C(NCc1cccs1)c1ccc(Br)o1,11.4%
20,COc1cccc(CNc2nc(NCc3cccs3)nc3ccsc23)c1,-28.6%
21,S=C(NN=Cc1ccccn1)Nc1ccccn1,-27%

row,Structure (SMILES),"max response, negative = inhibition"
1,COc1ccc(C(CNC(=O)CSc2ccccc2)N2CCOCC2)cc1 (stereo unspecified),19.6%
2,CCCCN(CC)CCCNC(=O)CS(=O)(=O)Cc1nc(-c2cccc(OC)c2)oc1C,-50.9% (active)
3,CCOc1ccc(CCN2C(=O)c3cccnc3C2=O)cc1OCC,-22%
4,CN1OC[C@@H]2CN(S(=O)(=O)c3cccc4ccccc34)[C@H](c3ccc(N4CCCCC4)cc3)C[C@@H]21,0%
5,CNC(=S)Nc1ccc([N+](=O)[O-])cc1,-17.8%
6,CCc1nc2c(OCc3ccc(Cl)cc3Cl)cccn2c1N(C)C(=O)C(C)C,-27.6%
7,CCOC(=O)N1CCN(C(=O)C2CCN(Cc3ccc(OC)cc3OC)CC2)CC1,0.368%
8,CCN(CC)c1ccc([N+](=O)[O-])cc1C(=O)O,9.06%
9,O=[N+]([O-])c1ccc(N2CCSCC2)cc1O,-6.65%
10,Cc1ccc(C(=O)NCC(=O)NC2CC2)cc1,-5.92%
11,CCOc1ccccc1NC(=O)c1cc(S(=O)(=O)N2CCC3(CC2)OCCO3)ccc1F,-83.8% (active)
12,O=C(CSC(=S)N1CCOCC1)c1ccccc1,-4.48%
13,C=CCC[C@H](CCCCC)OC(=O)/C=C/[C@H](O)[C@@H](O)C[C@@H](O)CC=C,-8.69%
14,O=[N+]([O-])c1ccccc1/C=C/CN1CCCC(CO)C1 (stereo unspecified),-76% (active)
15,O=C(Nc1ccc(F)cc1)c1ccc(S(=O)(=O)NCc2cccnc2)cc1,8.92%
16,CC(=O)Nc1c(-c2ccc(C)cc2)nc2ccc(Cl)cn12,-4.26%
17,CCCNC(=O)C1(C)CCCN(Cc2cccc(C(F)(F)F)c2)C1 (stereo unspecified),27.1%
18,COc1ccc(Sc2ccc(NC(=O)c3cccc(Cl)c3)cc2C#N)cc1,28.7%
19,CN1OC[C@@H]2CN(C(=O)C(C)(C)C)[C@H](c3ccc(-n4ccnc4)cc3)C[C@@H]21,22.8%
20,Cc1cccc(C)c1NC(=O)N1CC=C(n2c(=O)[nH]c3ccccc32)CC1,0%
